Several values for one entry are separate records, joined by “and”; a condition that tells them apart may be missing. Equal values may be shown once. The whole screen tested about 5,500 compounds, of which about 2,000 (36%) were called active. Inconclusive results (about 18%) are left out. Rule as the data show it: active = normalized growth mostly below about 0.91 (no sharp cut-off); inconclusive = no clear call, values can overlap the other calls; inactive = mostly above about 0.92. The list shows a part of the results.
Assay: chemical genetic growth profiling, strain panel (AID 1159580);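 also: tested at 20 µM; growth read once vehicle control cultures reached saturation at 30 °C; 1 = growth at the plate median or of vehicle wells; lower values mean less growth of the strain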
Settings: growth OD

Measured: normalized growth

NCC(CC(=O)O)c1ccc(Cl)cc1 (stereo not drawn)
inactive: S. cerevisiae deletion strains, locus YJR075W, strain HOC1, hits give low values 0.991 | S. cerevisiae deletion strains, locus YKL009W, strain mrt4, hits give low values 0.968 | S. cerevisiae deletion strains, locus YKL068W, hits give low values 1.01 | S. cerevisiae deletion strains, locus YKL085W, strain MDH1 (second series), hits give low values 0.991 | S. cerevisiae deletion strains, locus YKL085W, strain MDH1, hits give low values 0.991 | S. cerevisiae deletion strains, locus YKL160W, strain elf1, hits give low values 1.01 | S. cerevisiae deletion strains, locus YKR001C, strain vps1, hits give low values 0.974 | S. cerevisiae deletion strains, locus YKR026C, strain gcn3, hits give low values 0.995 | S. cerevisiae deletion strains, locus YKR091W, strain srl3, hits give low values 1 | S. cerevisiae deletion strains, locus YLL001W, strain dnm1, hits give low values 1.03 | S. cerevisiae deletion strains, locus YLL026W, hits give low values 1.01 | S. cerevisiae deletion strains, locus YLL041C, strain sdh2, hits give low values 0.993 | S. cerevisiae deletion strains, locus YLR027C, strain aat2, hits give low values 1.01 | S. cerevisiae deletion strains, locus YLR039C, strain RIC1, hits give low values 1.07 | S. cerevisiae deletion strains, locus YLR058C, strain SHM2, hits give low values 1.02 | S. cerevisiae deletion strains, locus YLR102C, strain apc9, hits give low values 0.985 | S. cerevisiae deletion strains, locus YLR113W, strain HOG1, hits give low values 1.05 | S. cerevisiae deletion strains, locus YLR221C, strain rsa3, hits give low values 0.976 | S. cerevisiae deletion strains, locus YLR258W, strain gsy2, hits give low values 0.984 | S. cerevisiae deletion strains, locus YLR262C, strain YPT6 (second series), hits give low values 0.995 | S. cerevisiae deletion strains, locus YLR262C, strain YPT6, hits give low values 1.08 | S. cerevisiae deletion strains, locus YLR268W, strain sec22, hits give low values 1.02 | S. cerevisiae deletion strains, locus YLR320W, strain mms22, hits give low values 0.968 | S. cerevisiae deletion strains, locus YLR330W, strain CHS5, hits give low values 1.02 | S. cerevisiae deletion strains, locus YLR342W, strain FKS1 (second series), hits give low values 1.03 | S. cerevisiae deletion strains, locus YLR342W, strain FKS1, hits give low values 1.03 | S. cerevisiae deletion strains, locus YLR357W, strain rsc2, hits give low values 1 | S. cerevisiae deletion strains, locus YLR370C, strain arc18, hits give low values 0.997 | S. cerevisiae deletion strains, locus YLR371W, strain rom2, hits give low values 0.985 | S. cerevisiae deletion strains, locus YLR384C, strain iki3, hits give low values 1.01 | S. cerevisiae deletion strains, locus YLR418C, strain cdc73, hits give low values 0.979 | S. cerevisiae deletion strains, locus YML016C, strain PPZ1, hits give low values 1.02 | S. cerevisiae deletion strains, locus YML032C, strain rad52, hits give low values 0.987 | S. cerevisiae deletion strains, locus YML120C, strain ndi1, hits give low values 0.999 | S. cerevisiae deletion strains, locus YML124C, strain tub3, hits give low values 0.983 | S. cerevisiae deletion strains, locus YMR058W, strain fet3, hits give low values 1.02 | S. cerevisiae deletion strains, locus YMR078C, strain ctf18, hits give low values 0.99 | S. cerevisiae deletion strains, locus YMR125W, strain sto1, hits give low values 0.97 | S. cerevisiae deletion strains, locus YMR129W, hits give low values 0.999 | S. cerevisiae deletion strains, locus YMR205C, strain PFK2, hits give low values 1.01 | S. cerevisiae deletion strains, locus YMR223W, strain ubp8, hits give low values 1 | S. cerevisiae deletion strains, locus YMR231W, strain pep5, hits give low values 1.01 | S. cerevisiae deletion strains, locus YMR263W, strain SAP30, hits give low values 1.01 | S. cerevisiae deletion strains, locus YMR307W, strain GAS1, hits give low values 1.1 | S. cerevisiae deletion strains, locus YNL067W, strain RPL9B, hits give low values 1 | S. cerevisiae deletion strains, locus YNL071W, strain lat1, hits give low values 0.991 | S. cerevisiae deletion strains, locus YNL128W, strain TEP1, hits give low values 1.01 | S. cerevisiae deletion strains, locus YNL153C, strain GIM3, hits give low values 1.01 | S. cerevisiae deletion strains, locus YNL175C, strain NOP13, hits give low values 0.977 | S. cerevisiae deletion strains, locus YNL183C, strain NPR1, hits give low values 0.993 | S. cerevisiae deletion strains, locus YNL197C, strain WHI3, hits give low values 1.04 | S. cerevisiae deletion strains, locus YNL209W, strain ssb2, hits give low values 0.997 | S. cerevisiae deletion strains, locus YNL224C, strain SQS1, hits give low values 0.993 | S. cerevisiae deletion strains, locus YNL233W, strain BNI4, hits give low values 1.01 | S. cerevisiae deletion strains, locus YNL248C, strain rpa49, hits give low values 0.961 | S. cerevisiae deletion strains, locus YNL250W, strain rad50, hits give low values 0.986 | S. cerevisiae deletion strains, locus YNL271C, strain bni1, hits give low values 0.987 | S. cerevisiae deletion strains, locus YNL298W, strain CLA4, hits give low values 0.984 | S. cerevisiae deletion strains, locus YNL307C, strain MCK1, hits give low values 0.977 | S. cerevisiae deletion strains, locus YNL322C, strain KRE1 (second series), hits give low values 0.985 | S. cerevisiae deletion strains, locus YNR049C, strain mso1, hits give low values 1.01 | S. cerevisiae deletion strains, locus YNR052C, strain pop2, hits give low values 0.979 | S. cerevisiae deletion strains, locus YOL012C, strain htz1 1.49 | S. cerevisiae deletion strains, locus YOL147C, strain pex11, hits give low values 0.984 | S. cerevisiae deletion strains, locus YOR001W, strain rrp6, hits give low values 0.99 | S. cerevisiae deletion strains, locus YOR061W, strain CKA2, hits give low values 1.02 | S. cerevisiae deletion strains, locus YOR069W, strain VPS5, hits give low values 1.01 | S. cerevisiae deletion strains, locus YOR070C, strain gyp1, hits give low values 0.98 | S. cerevisiae deletion strains, locus YOR080W, strain dia2, hits give low values 0.997 | S. cerevisiae deletion strains, locus YOR083W, strain WHI5 (second series), hits give low values 1.04 | S. cerevisiae deletion strains, locus YOR083W, strain WHI5, hits give low values 0.988 | S. cerevisiae deletion strains, locus YOR106W, strain vam3, hits give low values 1.02 | S. cerevisiae deletion strains, locus YOR136W, strain idh2, hits give low values 0.974 | S. cerevisiae deletion strains, locus YOR144C, strain elg1, hits give low values 0.992 | S. cerevisiae deletion strains, locus YOR184W, strain ser1, hits give low values 0.984 | S. cerevisiae deletion strains, locus YOR231W, strain MKK1, hits give low values 1.08 | S. cerevisiae deletion strains, locus YOR265W, strain rbl2, hits give low values 1 | S. cerevisiae deletion strains, locus YOR270C, strain vph1, hits give low values 0.976 | S. cerevisiae deletion strains, locus YOR290C, strain snf2, hits give low values 0.957 | S. cerevisiae deletion strains, locus YOR316C, strain cot1, hits give low values 0.986 | S. cerevisiae deletion strains, locus YPL051W, strain arl3, hits give low values 0.999 | S. cerevisiae deletion strains, locus YPL055C, strain LGE1, hits give low values 1.02 | S. cerevisiae deletion strains, locus YPL078C, strain atp4, hits give low values 1.02 | S. cerevisiae deletion strains, locus YPL106C, strain sse1, hits give low values 0.968 | S. cerevisiae deletion strains, locus YPL240C, strain hsp82, hits give low values 0.992 | S. cerevisiae deletion strains, locus YPL241C, strain CIN2, hits give low values 1.01 and 0.983 | S. cerevisiae deletion strains, locus YPL256C, strain CLN2, hits give low values 1.08 | S. cerevisiae deletion strains, locus YPR119W, strain clb2, hits give low values 0.993 | S. cerevisiae deletion strains, locus YPR141C, strain kar3, hits give low values 0.996 | S. cerevisiae deletion strains, locus YPR163C, strain tif3, hits give low values 0.99 | S. cerevisiae deletion strains, locus YPR167C, strain met16, hits give low values 0.991 | S. cerevisiae deletion strains, strain wtn01, hits give low values 0.992 | S. cerevisiae strains, strain wild type, hits give low values 1.03
